High-throughput results from PubChem.
The list is not random: actives were taken first. Their share in the collection is about 2.4%.
FEN1 inh = blocks human flap endonuclease 1 | Recombinant FEN1 flap cleavage, fluorescence, 15 min | P39748 | Potency, µM (doses to about 114 µM), for inactives: at the highest dose activity change, negative = inhibition, usual class: inhibitors | AID 588795 | 390,000 tested, 0.35% active; further: on the % scale 0 is the no-effect control and ±100 the full control effect; nearly all actives have a fitted effect of over 65% in size
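Enzyme 10 nM, 15 min RT preincubation with compound; start with substrate 50 nM final; reads at 0 and 15 min; qHTS titration, four-parameter Hill fit.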
POLI inh = DNA polymerase iota (human) inhibition; Pol iota fluorescent replication assay, 10 min; 390,000 tested, 1% active; Potency, µM (series often up to 115 µM), for the others: top-dose activity, negative = inhibition, hits mostly inhibitors
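Fluorescent replication assay read twice, at 0 min and 10 min after adding 50 nM (final) substrate. Enzyme (10 nM) and compounds were first incubated 15 min at room temperature; enzyme-free buffer wells were negative controls.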
POLK inh = DNA polymerase kappa (human) inhibition; purified Pol kappa, fluorescent DNA synthesis assay, 10 min; Potency, µM (titrated, usually from 107 µM), inactives show at the highest dose activity, negative = inhibition, most hits filed as inhibitors; 400,000 tested, 0.53% active; Q9UBT6; further: on the % scale 0 is the no-effect control and ±100 the full control effect
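10 nM Pol kappa was preincubated with compounds for 15 min at room temperature. Reaction started with 50 nM (final) substrate. Fluorescence read kinetically at 0 and 10 min.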
POLB inh = inhibitors of human DNA polymerase beta; AID 485314; Pol beta primer extension/strand displacement, fluorescence kinetic; 340,000 tested, 1.3% active; Potency, µM (top dose mostly 114 µM), without a hit: at the highest dose activity change, negative = inhibition, usual class: inhibitors; P06746; further: on the % scale 0 is the no-effect control and ±100 the full control effect
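10 nM enzyme + cpd, 15 min RT; start with substrate 50 nM final; read 0 min and after 10 min RT. Corrected, normalized data; 4-parameter Hill curve fit.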
POLH inh = DNA polymerase eta (human) inhibition; recombinant Pol eta, fluorescent DNA replication assay; Q9Y253; Potency, µM (top dose mostly 114 µM), inactives show at the top dose activity change, negative = inhibition, actives largely listed as inhibitors; 390,000 tested, 1.2% active; further: on the % scale 0 is the no-effect control and ±100 the full control effect
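Pol eta at 10 nM preincubated with compounds 15 min at room temperature; reaction started with fluorescent substrate (50 nM final) and read kinetically at 0 and 10 min.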
WRN helicase inh = inhibitors of human WRN helicase; Q14191; WRN helicase unwinding, fluorescent forked duplex, kinetic; Potency, µM (doses to about 114 µM), for the others: at the top dose activity change, negative = inhibition, usual class: inhibitors; 360,000 tested, 0.46% active; further: on the % scale 0 is the no-effect control and ±100 the full control effect; nearly all actives have a fitted effect of over 55% in size
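Kinetic red-fluorescence monitoring (525/598 nm) tracks WRN helicase activity after 100 nM fluorophore-quencher forked duplex and 2 mM ATP are added to 20 nM enzyme pretreated 15 min at room temperature with compound.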
TbPGK inh = validation of Trypanosoma brucei phosphoglycerate kinase inhibitors; TbPGK coupled GAPDH assay, Kinase-Glo luminescence; 500 tested, 79% active; Potency, µM (top dose mostly 57.5 µM), inactives show top-dose activity change, negative = inhibition, actives largely listed as inhibitors; AID 686980; shares compounds with POLK inh; further: on the % scale 0 is the no-effect control and ±100 the full control effect; nearly all actives have a fitted effect of over 65% in size
Target sequence (P07378 whole entry, looked up): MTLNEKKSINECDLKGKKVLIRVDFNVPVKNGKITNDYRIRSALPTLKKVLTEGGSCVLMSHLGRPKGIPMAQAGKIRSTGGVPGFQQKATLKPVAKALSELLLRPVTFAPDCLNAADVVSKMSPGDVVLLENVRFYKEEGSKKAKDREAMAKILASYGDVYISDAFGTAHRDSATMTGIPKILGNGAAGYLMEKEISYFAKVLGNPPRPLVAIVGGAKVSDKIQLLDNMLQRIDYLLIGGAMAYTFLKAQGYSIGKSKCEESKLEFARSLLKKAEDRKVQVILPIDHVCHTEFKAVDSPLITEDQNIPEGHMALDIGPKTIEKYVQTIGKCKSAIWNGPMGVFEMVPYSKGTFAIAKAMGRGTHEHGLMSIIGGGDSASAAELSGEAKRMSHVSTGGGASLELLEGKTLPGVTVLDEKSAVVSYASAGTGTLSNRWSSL
Pol iota confirm = Human Pol iota inhibitor confirmatory assay; shares compounds with POLK inh; Pol iota primer extension, TAMRA/BHQ fluorescence; Potency, µM, most hits filed as inhibitors; 1,500 tested, 77% active
Starred values were filed as active, the others as inactive; ? = inconclusive; · = no result given; [ ] = another dose, or the depositor's remark. The call rests on the fitted dose curve; in most records, active means well fitted curve in the direction sought with a large enough effect; inconclusive means small, poorly fitted or top-dose-only effect, or another doubt; inactive means no such curve, though single readings can be large; an effect the other way counts as inactive or inconclusive. Potency means the concentration at half of the fitted maximal effect.

SMILES | FEN1 inh | POLI inh | POLK inh | POLB inh | POLH inh | WRN helicase inh | TbPGK inh | others
CCSc1nnc(SCC(=O)Nc2cc(C)on2)s1 | 11.8% | 44.7µM* | ? | · | ? | -12.4% | ·
O=c1c2ccccc2cnn1-c1nc2ccccc2[nH]1 | -16.3% | 24.9% | 1.7%[60.1 µM] | 20.1% | -7.7% | -2.4% | 5.8µM*
COc1ccccc1C(=O)Nc1nc2ccccc2[nH]1 | -0.7% | 3.2% | -1.5% | 24.0% | -17.5% | 7.6% | 5.8µM*
COc1cccc2c(C)nc(Nc3nc(CSc4nnc(C)s4)cc(=O)[nH]3)nc12 | 50.1µM* | ? | -7.9% | -1.3% | -4.9% | -6.7%[57.1 µM] | · | Pol iota confirm=?
N=C1C(c2nc(-c3cccc([N+](=O)[O-])c3)cs2)=C(O)CN1NC(=O)c1ccco1 | -21.5% | 50.1µM* | ? | 0.1% | 50.1µM* | ? | · | Pol iota confirm=?
O=C(O)c1nc(NCc2ccccc2)ncc1Cl | -10.5% | -20.0% | 10.9% | 34.1% | -9.2% | 2.6% | ·
Cc1cccc(Cc2c(C)nc3c(C(=O)N4CCN(Cc5ccc6c(c5)OCO6)CC4)cnn3c2C)c1 | -9.0% | -3.9% | -19.7% | -18.7% | -13.9% | -5.1% | ·
O=C(NC(Cc1c[nH]c2ccccc12)C(=O)O)/C(=C/c1ccc(F)cc1)NC(=O)c1ccccc1 (centres undefined) | 16.6% | 52.5% | -10.4% | -2.0% | -19.9% | -4.0% | ·
COc1ccc(NC(=O)c2ccco2)c(NC(=O)Cc2cccs2)c1 | -8.0% | -28.0% | 5.2% | 1.2% | 5.0% | 5.3% | ·
CC(C)CC(=O)Nc1cc2c3c(c1)C(C)C(=O)N3CCC2 (centres undefined) | -12.4% | 7.0% | -2.8% | 0.1% | -6.0% | 0.1% | ·
CC(/C=C\c1ccccc1)=C/C(=O)O | 3.8% | 135.8% | 3.2% | -6.0% | -5.8% | -7.3% | ·
COc1ccc2c(c1OC)C(=O)N1C2SC[C@H]1C(=O)NCCC(C)C (some centres undefined) | 15.5% | ? | -21.5% | 24.5% | -14.0% | 6.8% | ·
NS(=O)(=O)c1ccc(NC(=O)/C=C/c2ccco2)cc1 | -25.3% | 17.8µM* | 50.1µM* | 25.1µM* | 20µM* | ? | 8.19µM*
Cc1csc2c(=O)sc(NC(=O)c3ccco3)nc12 | -14.3% | 6.4% | -10.8% | ? | 39.5% | 0.3% | ·
O=c1c(OC2OC(CO)C(O)C(O)C2O)c(-c2ccc(O)c(O)c2)oc2cc(O)cc(O)c12 (centres undefined) | ? | 25.1µM* | 17.8µM* | -19.2% | ? | -4.1%[11.6 µM] | ?
COc1cccc(C2C(C(=O)Nc3ccccc3)=C(C)N=c3s/c(=C/c4ccc(OCC(=O)O)cc4)c(=O)n32)c1 (centres undefined) | -17.9% | -11.5% | ? | 21.9% | ? | -33.7% | ·
COC(=O)c1c(NC(=O)COC(=O)c2ccc(C)s2)sc2c1CCCCC2 | 1.7% | 10.0% | -8.8% | 0.8% | -14.0% | 6.6% | ·
O=C(O)CC/C(=C\c1ccc(N2CCCC2)c([N+](=O)[O-])c1)c1nc2ccccc2s1 | ? | ? | ? | -8.0% | 56.2µM* | ? | · | Pol iota confirm=75.2*
Cc1ccc(S(=O)(=O)NN2C(=O)/C(=C/c3cccs3)SC2=S)cc1 | -1.8% | -9.6% | -12.1% | 0.2% | -3.1% | -7.5% | ·
COc1ccc(Cn2c(-c3ccccc3)nc3c(c(=O)c4ccccc4n3C)c2=O)cc1 | 5.6% | 4.9% | -0.7% | -1.3% | ? | ? | · | Pol iota confirm=42.3*
Cc1cc(NC(=O)CN2CCN(c3ncccn3)CC2)no1 | -4.4% | 9.4% | -4.9%[60.1 µM] | 3.3% | -3.6% | -2.2% | ·
CS(=O)(=O)NCCSCc1ccco1 | -2.8% | ? | ? | 39.8µM* | 70.8µM* | ? | 20.6µM*
CC1=C(C#N)C2C(/C1=N/O)C2(C)C (centres undefined) | 0.3% | 1.6% | -10.7% | 9.9% | -7.7% | -16.9% | ·
O=[N+]([O-])c1ccc2nc(SCc3cn4cc(Cl)ccc4n3)[nH]c2c1 | -4.6% | 28.2µM* | -28.5% | 5.62µM* | 50.1µM* | ? | · | Pol iota confirm=?
COc1ccccc1C(=O)NCC(=O)Nc1ccc2c(c1)CCC2 | 2.5% | 15.2% | 7.3% | · | -2.7% | 12.5% | ·
SMILES | FEN1 inh | POLI inh | POLK inh | POLB inh | POLH inh | WRN helicase inh | TbPGK inh | others
CC(C)C[C@@H](CNCC(=O)[C@H](Cc1c[nH]c2ccccc12)NC(=O)c1[nH]cnc1C(=O)N[C@@H](C)CN)NC(=O)c1nc[nH]c1C(=O)N[C@@H](CC(=O)O)C(=O)O | 14.1% | ? | -13.6% | · | -15.1% | -8.0% | ·
COc1cccc(C2c3[nH]c4ccccc4c3C[C@H]3C(=O)N(C)CC(=O)N23)c1 (some centres undefined) | -11.3% | 2.2% | 12.2% | 52.6% | 2.0% | 2.8% | ·
O=C(CCO)c1ccc(O)cc1 | 22.4µM* | 5.01µM* | 8.91µM* | ? | 3.55µM* | 28.2µM* | 1.63µM*
CCN1CCN(Cc2ccc(NC(=O)c3ccc(C)c(NC(=O)N4CCNC4=O)c3)cc2C(F)(F)F)CC1 | 3.0% | ? | -2.4% | 25.5% | ? | -0.2% | 25.9µM*
COc1ccc2c(c1)NC1(O)c3ccccc3C(=O)C21O (centres undefined) | 6.7% | ? | -4.4%[60.1 µM] | -14.7% | -2.7% | 1.9% | ·
O=C(O)C1Nc2ccc(Br)cc2C2C=CCC12 (centres undefined) | ? | ? | 10µM* | 1.58µM* | 3.16µM* | 28.2µM* | 18.3µM*
CCOc1cccc(NC(=O)/C(C#N)=C/c2cccnc2)c1 | -15.9% | -15.6% | -6.5% | 2.1% | -6.5% | -6.1% | ·
Cc1occc1C(=O)N/N=C/c1ccc(N(C)C)cc1 | 0.0% | 5.7% | 0.8% | -0.3% | -20.2% | -4.8% | 10.3µM*
COc1ccc(C(=O)NCC(=O)N2CC=C(c3ccccc3)CC2)cc1OC | -15.2% | 1.9% | -11.3% | · | -0.9% | 4.3% | ·
CNC(=O)C1CCC(Cn2c(=O)c3sccc3n(CC(=O)Nc3cc(C)cc(C)c3)c2=O)CC1 (centres undefined) | 24.5% | 2.9% | 5.6% | 2.4% | 3.4% | · | -27.7%
COc1ccccc1NCCC(=O)OCC(=O)NCc1ccco1 | -11.4% | 6.31µM* | 79.4µM* | 17.8µM* | 5.62µM* | ? | · | Pol iota confirm=?
CCOc1ccc(-c2ccc(SC)nn2)cc1 | 5.8% | 133.2% | -6.6% | 12.8% | -15.8% | -17.5% | 8.19µM*
